“And” between values parts separate entries of the source, which are not always exact repeats. Equal entries are not always repeated. Records with an inconclusive call do not appear. The source made the active and inactive calls.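 How the source made its calls, unless noted: active means compounds lowering colon cancer cell viability after pretreatment blocking the GSK3B kinase; inactive means the rest.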 Where a SMILES comes first, the peptide text is derived from it. [ ]: non-standard residue; d: D form. The star is where a group is joined. Sta = CC(C)C[C@H](N)[C@@H](O)CC(=O)O; Isovaleryl = CC(C)CC(=O)*
Legend:
[1] = stimulators of nuclear beta-catenin in C2C12, primary screen, imaging, WNT3A-conditioned medium, mouse C2C12, NPC library (AID 1117326; in the data active means nuclear beta-catenin stimulation mostly above about 4.2%, no sharp cut-off; inactive means mostly below about 10%; further: reference of the scale not given here); details: stronger effect = higher value
[2] = stimulators of insulin release from INS-1E, primary screen, cell-based, 5 mM glucose, NPC library (AID 1117329;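 active means compound raises insulin release from rat beta cells at 5 mM glucose, no numeric limit stated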; further: reference of the scale not given here); details: rat INS-1E insulin secretion, at 10 µM, stronger effect = higher value
[3] = growth inhibition of GSK3B-pretreated HCT116 cells – cell-based, CellTiter-Glo, 0.2 to 20 µM (AID 1117336); details: HCT116 viability after GSK3B inhibitor, at 20 µM, stronger effect = higher value
[4] = inhibition of endothelial tube formation, primary screen, imaging, VEGF stimulated, CD31 staining, tube area, NPC library (AID 1117340;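 active means compound that reduces growth-factor-driven endothelial tube area in a mixed cell culture, no cutoff stated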); details: VEGF-stimulated ADSC/ECFC co-culture, at 10 µM, stronger effect = higher value
[5] = glucagon-like peptide 1 release enhancers, primary assay, NCI-H716 cell line, NPC library (AID 1117341;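 active means compound raises GLP1 secretion from the human gut endocrine cells, with no numeric limit stated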; further: reference of the scale not given here); details: NCI-H716 cells, at 10 µM, stronger effect = higher value
[6] = HCT116 colon cancer cell growth inhibition, primary screen, CellTiter-Glo luminescence, NPC library (AID 1117342;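 active means compounds that lower survival of HCT116 colon cancer cells in the luminescence readout, no numeric limit stated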); details: at 20 µM (top of the series)
[7] = CellTiter-Glo luminescent readout of SW480 viability loss, NPC library primary (AID 1117343;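 active means compounds that lower viability of the colon cancer cells in the luminescence readout, with no numeric limit stated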); details: CellTiter-Glo luminescence; at 20 µM (top of the series) unless noted
[8] = decreased DLD-1 cellular survival, CellTiter-Glo luminescent readout, NPC compound collection, primary HTS (AID 1117346;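 active means compounds that lower survival of DLD-1 colon cancer cells in the luminescence readout, no cutoff given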); details: DLD-1 viability, CellTiter-Glo luminescence; at 20 µM (top of the series)
[9] = tested on: Aerobactin synthetase IucA (Klebsiella pneumoniae); experiment: IucA aerobactin synthetase inhibitors, biochemical, Tocris library, absorbance (AID 1345561; call rule not given here;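 further: 100% = enzyme without compound and 0% = no enzyme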); details: purified IucA enzyme assay, absorbance (OD) read-out; stronger effect = lower value;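 tested at 8 µM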
[10] = sensitizers of A549 cells to miR-34 induction, primary screen, imaging, A549 dox-inducible miR-34, nuclei and caspase counts (AID 1347080;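 active means compounds whose cell count with miR-34 switched on is under 0.7 times the count with it off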); details: A549 miR-34 inducible, Hoechst nuclei count, 48 h
[11] = viability rescue of complex I mutant cybrids, primary screen, cell-based, galactose medium, ATP luminescence (AID 1645843;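 active means z-score of at least 1.8 in each of two replicates, scored against plate mean and spread of sample wells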;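 further: positive z means more ATP and so rescue of galactose-driven cybrid death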); details: complex I mutant cybrid cells, 72 h, stronger effect = higher value
[12] = growth inhibition of DIPG glioma cells, dose response, cell-based, SU-DIPG-XVII, MIPE5.0, CellTiter-Glo, qHTS (AID 1347060; cut-off not given, nearly all actives have AC50 up to about 26 µM); details: SU-DIPG-XVII viability, CellTiter-Glo ATP luminescence
[13] = growth inhibition of DIPG glioma cells, dose response, cell-based, SU-DIPG-XIII, MIPE4.0, CellTiter-Glo, qHTS (AID 1347061; cut-off not given, nearly all actives have AC50 up to about 37 µM;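 further: cells exposed to compound for 48 hours before readout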); details: SU-DIPG-XIII viability, CellTiter-Glo ATP luminescence
[14] = growth inhibition of DIPG glioma cells, dose response, cell-based, JHH-DIPG-1, MIPE4.0, CellTiter-Glo, qHTS (AID 1347062; cut-off not given, nearly all actives have AC50 up to about 27 µM); details: JHH-DIPG-1 viability, CellTiter-Glo ATP luminescence
[15] = SU-DIPG-XXV glioma cell viability, MIPE5.0 library, qHTS (AID 1347068; cut-off not given, nearly all actives have IC50 up to about 30 µM)
[16] = liver-stage malaria parasite growth inhibition, primary screen, cell-based, HepG2, luciferase luminescence, HepG2 viability (AID 624349; in the data active means parasite load remaining mostly below about 12%, no sharp cut-off; inactive means mostly above about 10%;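 further: 100% = mean of DMSO negative control wells on the same plate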); details: P. berghei liver stage in HepG2, luciferase luminescence, concentration not given here; parasite load remaining: stronger effect = lower value; viability: measured here: HepG2 viability without parasites
[17] = survival rescue of mitochondrial mutant cells in low glucose, primary screen, MELAS cybrids, Rieske KO mouse fibroblasts, CellTiter-Glo (AID 1508586;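 active means mean z-score across replicates of 1.96 or higher in either the MELAS or the Rieske mutant cell line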;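 further: z relative to plate mean and SD of compound and empty wells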)
[18] = stronger effect = lower value, cell number ratio, induced over uninduced
[19] = measured here: relative caspase fold change +Dox/-Dox
[20] = measured here: total cells with miR-34 induction, stronger effect = lower value
[21] = measured here: total cells without miR-34 induction
[22] = MELAS cybrid survival, CellTiter-Glo 48 h, stronger effect = higher value
[23] = Rieske KO mouse fibroblast survival, CellTiter-Glo 72 h

O=C(O)Cn1c(C(=O)Nc2nc(-c3ccccc3Cl)cs2)cc2ccccc21
nuclear beta-catenin stimulation ([1]; at 10 µM): 0.7% (inactive)
nuclear beta-catenin stimulation ([1]; stimulation, at 2 µM): -0.5%
insulin secretion stimulation [2]: 0.05% (inactive)
viability decrease [3]: 104% (active)
tube area decrease [4]: 47.9% (active)
GLP1 secretion stimulation [5]: 5.4% (inactive)
inhibition of viability [6]: 72.1% (active)
viability decrease (inhibition) [7]: 102% (active)
viability decrease (inhibition) [8]: 60.6% (active)
remaining activity [9]: 99.8% (inactive)
fold change [10, 18]: 0.989 (inactive)
fold change [10, 19]: 1.35
cell count [10, 20]: 8300
cell count [10, 21]: 8400
z-score [11]: 1.2 (inactive)

O=C(O)C(=O)Nc1cccc(-c2nn[nH]n2)c1
nuclear beta-catenin stimulation ([1]; at 10 µM): 1.3% (inactive)
nuclear beta-catenin stimulation ([1]; stimulation, at 2 µM): 1.9%
insulin secretion stimulation [2]: 4% (inactive)
viability decrease [3]: 19.5% (inactive)
tube area decrease [4]: 0.4% (inactive)
GLP1 secretion stimulation [5]: -3.2% (inactive)
inhibition of viability [6]: -2.9% (inactive)
viability decrease (inhibition) [7]: 32.2% (inactive)
viability decrease (inhibition) [8]: 9.1% (inactive)
outcome [12]: inactive
outcome [13]: inactive
outcome [14]: inactive
outcome [15]: inactive

CN1CCC(Nc2ncc3ncnc(Nc4ccc(F)c(Cl)c4)c3n2)CC1
nuclear beta-catenin stimulation ([1]; at 10 µM): 11.6% (inactive)
nuclear beta-catenin stimulation ([1]; stimulation, at 2 µM): 0.1%
insulin secretion stimulation [2]: 5.85% (inactive)
viability decrease [3]: 57.4% (active)
tube area decrease [4]: -4.5% (inactive)
GLP1 secretion stimulation [5]: 6.3% (inactive)
inhibition of viability [6]: 73.7% (active)
viability decrease (inhibition) [7]: 97.8% (active)
viability decrease (inhibition) [8]: 78.2% (active)
remaining activity [9]: 123% (inactive)
fold change [10, 18]: 1.35 (inactive)
fold change [10, 19]: 0.869
cell count [10, 20]: 3140
cell count [10, 21]: 2330
z-score [11]: -0.455 (inactive)

CN1CC(=O)N/C1=N/C(=O)Nc1cccc(Cl)c1
nuclear beta-catenin stimulation ([1]; at 10 µM): 0.5% (inactive)
nuclear beta-catenin stimulation ([1]; stimulation, at 2 µM): -0.6%
insulin secretion stimulation [2]: -2.5% (inactive)
viability decrease [3]: -6.65% (inactive)
tube area decrease [4]: -5.1% (inactive)
GLP1 secretion stimulation [5]: 4.2% (inactive)
inhibition of viability [6]: -16.7% (inactive)
viability decrease (inhibition) [7]: 45.2% (inactive)
viability decrease (inhibition) [8]: 3.8% (inactive)
remaining activity [9]: 109% (inactive)
fold change [10, 18]: 0.899 (inactive)
fold change [10, 19]: 1.49
cell count [10, 20]: 8750
cell count [10, 21]: 9740
z-score [11]: 0.46 (inactive)

CCN[C@H]1C[C@H](C)S(=O)(=O)c2sc(S(N)(=O)=O)cc21
parasite load remaining [16]: 70.8% (inactive) and 54% (inactive)
viability [16]: 73% and 119%
nuclear beta-catenin stimulation ([1]; at 10 µM): 0.6% (inactive)
nuclear beta-catenin stimulation ([1]; stimulation, at 2 µM): 1.7%
insulin secretion stimulation [2]: 2.65% (inactive)
viability decrease [3]: 10.3% (inactive)
tube area decrease [4]: -2.8% (inactive)
GLP1 secretion stimulation [5]: 2.1% (inactive)
inhibition of viability [6]: 4.1% (inactive)
viability decrease (inhibition) [7]: -12.1% (inactive)
viability decrease (inhibition) [8]: 3.2% (inactive)
outcome [12]: inactive
outcome [13]: inactive
outcome [14]: inactive
outcome [15]: inactive
fold change [10, 18]: 0.888 (inactive) and 0.89 (inactive)
fold change [10, 19]: 0.692 and 0.631
cell count [10, 20]: 8830 and 9540
cell count [10, 21]: 9940 and 10700
z-score [17, 22]: -0.0417 (inactive) and -1.04 (inactive)
z-score [17, 23]: -0.635 and -0.666
z-score [11]: 0.255 (inactive)

CC(C)CC(=O)N[C@H](C(=O)N[C@H](C(=O)N[C@@H](CC(C)C)[C@@H](O)CC(=O)N[C@@H](C)C(=O)N[C@@H](CC(C)C)[C@@H](O)CC(=O)O)C(C)C)C(C)C (Isovaleryl-VV[Sta]A[Sta]-OH)
parasite load remaining [16]: 101% (inactive)
viability [16]: 102%
nuclear beta-catenin stimulation ([1]; at 10 µM): -1.6% (inactive)
nuclear beta-catenin stimulation ([1]; stimulation, at 2 µM): -0.3%
insulin secretion stimulation [2]: 4.9% (inactive)
viability decrease [3]: -3.4% (inactive)
tube area decrease [4]: -25.1% (inactive)
GLP1 secretion stimulation [5]: 0.5% (inactive)
inhibition of viability [6]: 4% (inactive)
viability decrease (inhibition) [7]: -0.3% (inactive)
viability decrease (inhibition) [8]: 13% (active)
outcome [12]: inactive
outcome [13]: inactive
outcome [14]: inactive
outcome [15]: inactive
fold change [10, 18]: 0.91 (inactive) and 1.02 (inactive)
fold change [10, 19]: 1.28 and 1.09
cell count [10, 20]: 7720 and 5130
cell count [10, 21]: 8480 and 5040
z-score [17, 22]: -1.11 (inactive)
z-score [17, 23]: -0.328

COP(=O)(OC)OC(c1ccc(Cl)cc1)P(=O)(OC)OC (centres undefined)
nuclear beta-catenin stimulation ([1]; at 10 µM): -1.5% (inactive)
nuclear beta-catenin stimulation ([1]; stimulation, at 2 µM): 1.2%
insulin secretion stimulation [2]: 1.8% (inactive)
viability decrease [3]: -3.65% (inactive)
tube area decrease [4]: -20.8% (inactive)
GLP1 secretion stimulation [5]: 1.3% (inactive)
inhibition of viability [6]: -20.4% (inactive)
viability decrease (inhibition) [7]: -1% (inactive)
viability decrease (inhibition) [8]: 1.6% (inactive)
remaining activity [9]: 122% (inactive)
fold change [10, 18]: 0.979 (inactive)
fold change [10, 19]: 1.41
cell count [10, 20]: 8810
cell count [10, 21]: 8990
z-score [11]: -0.085 (inactive)

Nc1ccn(C[C@@H](CO)OCP(=O)(O)O)c(=O)n1
nuclear beta-catenin stimulation ([1]; at 10 µM): 1.2% (inactive)
nuclear beta-catenin stimulation ([1]; stimulation, at 2 µM): 0.4%
insulin secretion stimulation [2]: 1.05% (inactive)
viability decrease [3]: 22.7% (inactive)
tube area decrease [4]: -2.6% (inactive)
GLP1 secretion stimulation [5]: 0.9% (inactive)
inhibition of viability [6]: 14.9% (inactive)
viability decrease (inhibition) [7]: 109% (active)
viability decrease (inhibition) [8]: 2.8% (inactive)
outcome [12]: inactive
outcome [13]: inactive
outcome [14]: inactive
outcome [15]: inactive

CC(=O)SC[C@@H](C)C(=O)N1CCC[C@H]1C(=O)N[C@@H](Cc1ccccc1)C(=O)O
nuclear beta-catenin stimulation ([1]; at 10 µM): -0.2% (inactive)
nuclear beta-catenin stimulation ([1]; stimulation, at 2 µM): -1.6%
insulin secretion stimulation [2]: 0% (inactive)
viability decrease [3]: -13.4% (inactive)
tube area decrease [4]: 7.4% (inactive)
GLP1 secretion stimulation [5]: 0.3% (inactive)
inhibition of viability [6]: 2.4% (inactive)
viability decrease (inhibition) [7]: -15.3% (inactive)
viability decrease (inhibition) [8]: -1.4% (inactive)
outcome [12]: inactive
outcome [13]: inactive
outcome [14]: inactive

C[C@H]1C[C@H]2[C@@H]3CCC4=CC(=O)C=C[C@]4(C)[C@H]3C(=O)C[C@]2(C)[C@@]1(O)C(=O)CO
nuclear beta-catenin stimulation ([1]; at 10 µM): 0.1% (inactive)
nuclear beta-catenin stimulation ([1]; stimulation, at 2 µM): 1.2%
insulin secretion stimulation [2]: 1.5% (inactive)
viability decrease [3]: 19% (inactive)
tube area decrease [4]: -11% (inactive)
GLP1 secretion stimulation [5]: 0.7% (inactive)
inhibition of viability [6]: -1.9% (inactive)
viability decrease (inhibition) [7]: 0.2% (inactive)
viability decrease (inhibition) [8]: 5.4% (inactive)
outcome [12]: inactive
outcome [13]: inactive
outcome [14]: inactive
outcome [15]: inactive

C=CCn1c(=O)n([C@@H]2O[C@H](CO)[C@@H](O)[C@H]2O)c2nc(N)[nH]c(=O)c21
nuclear beta-catenin stimulation ([1]; at 10 µM): 0.1% (inactive)
nuclear beta-catenin stimulation ([1]; stimulation, at 2 µM): 2.4%
insulin secretion stimulation [2]: -0.5% (inactive)
viability decrease [3]: -3.9% (inactive)
tube area decrease [4]: 12.2% (inactive)
GLP1 secretion stimulation [5]: 0.6% (inactive)
inhibition of viability [6]: 2.2% (inactive)
viability decrease (inhibition) [7]: -8.4% (inactive)
viability decrease (inhibition) [8]: 1% (inactive)
remaining activity [9]: 101% (inactive)
fold change [10, 18]: 0.961 (inactive)
fold change [10, 19]: 1.57
cell count [10, 20]: 9010
cell count [10, 21]: 9380
z-score [11]: 0.185 (inactive)

— PubChem BioAssay
